Sampled rows, rich in hits. Any-hit rate of the full collection: about 28%.
CYP2C9 inh: inhibitors of human CYP2C9. P11712. CYP2C9 Supersomes, luciferin-H conversion, luminescence. inhibition, % at 5 µM. hit rate 20% among 96,000. AID 777;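 active means blocking of liver enzyme CYP2C9 beyond about 50% at 5 µM, limit read from the data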
Target sequence (P11712 whole entry, looked up): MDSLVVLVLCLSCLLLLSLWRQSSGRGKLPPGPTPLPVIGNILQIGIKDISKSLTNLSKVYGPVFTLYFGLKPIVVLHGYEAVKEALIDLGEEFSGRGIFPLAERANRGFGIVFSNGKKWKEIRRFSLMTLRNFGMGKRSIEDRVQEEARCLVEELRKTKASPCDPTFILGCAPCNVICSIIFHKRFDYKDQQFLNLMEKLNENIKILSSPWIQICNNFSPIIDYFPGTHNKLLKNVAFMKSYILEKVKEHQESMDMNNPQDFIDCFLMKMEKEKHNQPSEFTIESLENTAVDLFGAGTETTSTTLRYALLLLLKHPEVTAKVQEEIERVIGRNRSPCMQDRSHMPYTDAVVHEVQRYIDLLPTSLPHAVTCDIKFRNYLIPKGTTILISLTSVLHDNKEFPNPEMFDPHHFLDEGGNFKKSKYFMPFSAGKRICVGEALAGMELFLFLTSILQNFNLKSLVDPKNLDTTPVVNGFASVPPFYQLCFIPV
CYP2C19 activ: increases human CYP2C19 enzyme activity; 96,000 tested, under 10 active; activation factor at 5 µM; P33261; AID 1025; recombinant CYP2C19, luciferin-H EGE luminescence; hits give high values; 0 = fully inhibited enzyme, 1 = untreated enzyme;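 active means activation factor of at least 2 at 5 µM in the primary screen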;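 further: 0 = wells with 2.5 mM tranylcypromine and 1 = vehicle-only wells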
CYP2C19 inhib: blocks human cytochrome P450 2C19 | P33261 | CYP2C19 Supersomes, luciferin-H EGE luminescence, 30 min | hit rate 21% among 96,000 | AID 778 | inhibition, % at 5 µM;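 active means CYP2C19 inhibition above a set limit at 5 µM in the primary screen, cut at about 50% in these data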;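 further: plate controls were negative control wells for no effect and 2.5 mM tranylcypromine positive control for full effect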
CYP2C9 act: CYP2C9 (human) activation; P11712; recombinant CYP2C9, luciferin-H conversion, luminescence; hits give high values; factor 1 = untreated enzyme, 0 = blocked; activation factor at 5 µM; hit rate 1.4% among 96,000;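 active means activation factor of 2 or more for CYP2C9 at a 5 µM dose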;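 further: 0 = sulfaphenazole-blocked wells and 1 = vehicle-only wells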
Pyk2 oligo antag: antagonists of human Pyk2 oligomerization | hit rate 0.83% among 99,000 | z-score (the deposit names both 25 µM and 10 µM) | Q293 cells, Pyk2 FERM NanoBiT luminescence; hits give low values | Q14289;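 active means Z-score of -3 or lower, scaled per plate to the spread of control and sample wells; inactive means z-score above -3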;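 further: negative z-score means lost luminescence so less FERM oligomerization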
* = called active by the depositor; x = no result given.

SMILES | CYP2C9 inh | CYP2C19 activ | CYP2C19 inhib | CYP2C9 act | Pyk2 oligo antag
CCOC(=O)CC(=O)CSc1nnc2sc3ccccc3n12 | -132 | 0.9 | 9 | 2.3* | 0.41
O=C1NC(c2ccccc2)=C(c2nc3ccccc3s2)C(c2ccccc2)N1 (stereo not drawn) | 91* | 0.3 | 71* | 0.1 | -3.6*
O=C(Nc1ccc(-c2nnco2)cc1)c1ccccc1 | 77* | 0.2 | 83* | 0.2 | 0.31
CCOc1cc(NS(=O)(=O)c2ccc(OC)cc2)c(OCC)cc1NC(=O)c1ccco1 | x | x | x | x | -1.7
CC1(C)CC(=O)C2=C(C1)OC(N)=C(C#N)C21CCN(Cc2ccccc2)CC1 | 74* | 0.3 | 73* | 0.3 | 0.48
CC1=C(C(=O)OC2CCCCCCC2)C(c2cc3c(cc2Br)OCO3)CC(=O)N1 (stereo not drawn) | 85* | 0.2 | 75* | 0.2 | -0.27
COc1ccc(-c2cnn3c4c(c(C)nc23)CCN4C(C)C)cc1OC | 8 | 1.1 | -8 | 0.9 | -1.4
COCc1[nH][nH]c(=O)c1C=Nc1ccc(Oc2ccccc2)cc1 | 29 | 0.3 | 66* | 0.7 | 0.51
COc1ccc2c(c1)c(=O)cc(C)n2CC(=O)NCc1ccco1 | 6 | 0.5 | 50 | 0.9 | 1.3
O=C(C1CCN(S(=O)(=O)N2CCOCC2)CC1)N1CCN(c2ccccc2)CC1 | -14 | 1.1 | -10 | 1.1 | 0.1
CN1CCN(c2ccccc2NC(=O)COc2ccc(Br)cc2)CC1 | 80* | 0.5 | 48 | 0.2 | 0.3
c1ccc2[nH]c(CSc3nccs3)nc2c1 | x | x | x | x | -0.18
O=C(Nc1ccc(N2CCN(C(=O)c3ccc(Cl)cc3)CC2)cc1)c1cccnc1 | 10 | 0.8 | 17 | 0.9 | 0.28
CCOc1ccc2cc(/C=C/C(=O)c3ccco3)c(Cl)nc2c1 | 25 | 0.8 | 18 | 0.7 | 2.7
COc1ccc(-c2cc(CNC(=O)CN(C)Cc3ccccc3)on2)cc1 | -80 | 0.5 | 50 | 1.8 | 1.4
Cc1ccc(Cl)cc1N1CCN(C(=O)c2cc3c(=O)n(C)c4ccccc4c3n2C)CC1 | 98* | 0.2 | 77* | 0 | x
Cc1noc(C)c1CSc1nnc(-c2ccccc2)n1Cc1ccco1 | 54* | 0.5 | 50* | 0.5 | 2.4
CC(C)OCCCNS(=O)(=O)c1ccc2ccccc2c1 | -237 | 0.6 | 39 | 3.4* | 0.08
C=CCOC(=O)C1CC=CCC1C(=O)Oc1ccc(F)cc1F (stereo not drawn) | 69* | 0.1 | 86* | 0.3 | -0.34
Cc1cc(C)n(-c2cc(N3CCN(C(=O)c4ccccc4C)CC3)ccc2[N+](=O)[O-])n1 | x | x | x | x | -0.9
CC(=O)Nc1cc(-c2nn(C)c(=O)c3ccccc23)ccc1N1CCOCC1 | 50 | 0.7 | 28 | 0.5 | 0.33
O=C(CCn1c(=O)c2sccc2n(CC(=O)NCc2ccco2)c1=O)NCc1ccccc1 | 61* | 0.8 | 21 | 0.4 | 0.46
CCn1c(COc2ccc(=O)n(-c3ccccc3)n2)nnc1SCc1ccccc1C | 61* | 0.8 | 15 | 0.4 | 0.37
CCS(=O)(=O)N1CCC(NC(=O)C2CCCCC2)CC1 | -6 | 1.1 | -11 | 1.1 | -0.32
O=C1CC(N(CCc2ccccc2)C(=S)Nc2cc(Cl)ccc2Cl)C(=O)N1c1c(Cl)cccc1Cl (stereo not drawn) | 54* | 0.9 | 8 | 0.5 | -0.39
SMILES | CYP2C9 inh | CYP2C19 activ | CYP2C19 inhib | CYP2C9 act | Pyk2 oligo antag
Cc1ccc(N(C(=O)Cn2nnc(-c3ccc(C)o3)n2)C(C(=O)NC2CCCC2)c2ccco2)cc1 (stereo not drawn) | 27 | 0.9 | 11 | 0.7 | -0.24
CCCc1ccc(S(=O)(=O)NCCc2ccncc2)cc1 | 98* | 0 | 99* | 0 | 0.4
CCOc1ccc(-c2nc(S(=O)(=O)c3ccccc3)c(NCc3cccnc3)o2)cc1 | 24 | 0.6 | 41 | 0.8 | -3.3*
COc1ccccc1NC(=O)CC1C(=O)Nc2c1c(=O)n(C)c(=O)n2C (stereo not drawn) | 58* | 0.9 | 10 | 0.4 | 0.31
COC(=O)c1ccc(CSc2nnc(Nc3ccccc3OC)s2)o1 | -58 | 0.5 | 50 | 1.6 | x
COCCCn1c(SCC(=O)Nc2nc3ccccc3s2)nnc1-c1ccoc1C | x | x | x | x | -0.72
Cc1ccc(Cc2nnc3n(-c4ccccc4)nc(C(=O)c4ccccc4)n3c2=O)cc1 | x | x | x | x | -2.2
Nn1cnnc1N/N=C/c1cc(Br)cc(Br)c1O | 44 | 1 | 4 | 0.6 | -0.68
O=C/C(=C\Nc1ccccn1)c1nc2ccccc2o1 | x | x | x | x | 0.47
O=C1CC(N2CCN(c3cccc(C(F)(F)F)c3)CC2)C(=O)N1c1ccc(F)cc1 (stereo not drawn) | 20 | 0.9 | 11 | 0.8 | 0.98
COc1ccc(Cl)cc1S(=O)(=O)N1CCN(C)CC1 | -72 | 0.4 | 55* | 1.7 | x
O=C1C(c2ccc(F)cc2)N(Cc2ccc3c(c2)OCO3)C(=O)CN1C1CCCCCC1 (stereo not drawn) | 56* | 0.6 | 36 | 0.4 | 0.15
Cc1cc(-c2ccccc2)nc2[n+]1CCN2C | 10 | 1 | -3 | 0.9 | 0.98
COc1ccc(Br)cc1/C=c1\sc2nc(-c3ccco3)nn2c1=O | 61* | 0.4 | 62* | 0.4 | 0.27
C=CCN1C(=O)C(CC(=O)Nc2ccc(C)cc2)SC1=Nc1c(C)n(C)n(-c2ccccc2)c1=O (stereo not drawn) | 66* | 0.4 | 62* | 0.3 | -0.09
C=CCNC(=O)C1CCN(S(C)(=O)=O)CC1 | -4 | 1.1 | -14 | 1 | 0.37
O=C(NCc1ccco1)C1CCN(S(=O)(=O)N2CCC3(CC2)OCCO3)CC1 | 84* | 0.9 | 8 | 0.2 | -0.15
CCn1c2ccccc2c2cc(NC(=O)COc3ccc(OC)cc3)ccc21 | -19 | 0.4 | 65* | 1.2 | -0.08
O=c1[nH]cnc2c1C1(CCCC1)Cc1ccccc1-2 | 22 | 0.1 | 88* | 0.8 | 1.1
CCOC(=O)c1c(C)n(OC)c2ccc3c(no[n+]3[O-])c12 | 43 | 0.5 | 46 | 0.6 | 0.93
O=C(NCc1ccccc1)C1CCN(S(=O)(=O)c2cccc3cccnc23)CC1 | -57 | 1 | -3 | 1.6 | x
CCn1cnc2cc(NCc3nc4ccccc4n3C)ccc21 | 41 | 0.1 | 93* | 0.6 | 0.23
CCCCC(SCC(=O)Nc1ccccc1)C(=O)O (stereo not drawn) | 70* | 0.8 | 16 | 0.3 | 0.94
CCOC(=O)Cc1csc(N)n1 | -4 | 1.1 | -8 | 1 | 0.05
COc1ccc(-n2cnnc2SCC(=O)N2CCN(S(=O)(=O)c3ccccc3)CC2)cc1 | 42 | 0.6 | 44 | 0.6 | 0.89
O=C(COC(=O)Cn1cnc2ccccc21)NCCc1ccc(Cl)cc1 | 19 | 0.7 | 28 | 0.8 | 0.08
O=C(CN(Cc1cccs1)C(=O)CN1C(=O)COc2ccccc21)NCc1ccco1 | 13 | 0.9 | 12 | 0.9 | 0.09
Cn1nc(C(F)(F)F)c(C(=O)Nc2ccc(F)cc2F)c1Sc1cccc(C(F)(F)F)c1 | 60* | 0.1 | 87* | 0.4 | -0.74
COC(=O)c1sc2ccccc2c1-n1cccc1C(=O)C(=O)Nc1ccccc1 | 100* | 0.8 | 24 | 0 | -0.47

Screens: PubChem BioAssay, Sanford-Burnham Center for Chemical Genomics
